Data on 17 compounds can be found in PubChem BioAssay (Tox21).

Values joined by “and” are separate entries in the source; they are usually repeats but may differ in a detail not shown here. Equal values may be shown once. More than one record can exist for a structure, and the calls need not agree. Active and inactive are the calls of the source. Unless noted, calls come from the whole dose curve; as a rule, active = well fitted curve in the direction sought with a large enough effect in the repeat runs; inconclusive = weak or mixed curves; inactive = no such curve, though single readings can be large; an effect the other way counts as inactive or inconclusive.

A short description of assay [1]: qHTS assay to identify small molecule antagonists of the thyroid receptor (TR) signaling pathway (AID 743065). Note: nearly all actives have a fitted effect of over 55% in size. Note: potency is the fitted concentration of half-maximal effect. The essentials:
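GH3.TRE-Luc rat pituitary cells carrying two TR response elements driving luciferase were plated for 4 h, given compound plus 1 nM T3 (final), and incubated 23.5 h at 37 C. ONE-Glo luminescence measured reporter inhibition; CellTiter-Fluor fluorescence tracked cytotoxicity.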

Assay [2] relates to thyroid hormone receptor (rat, GH3 cells). Briefly: qHTS assay to identify small molecule agonists of the thyroid receptor (TR) signaling pathway (AID 743066; calls by dose curve).
Assay [3] is described as follows: qHTS assay to identify small molecule antagonists of the estrogen receptor alpha (ER-alpha) signaling pathway - cell viability counter screen (AID 743074; calls by dose curve; note: nearly all actives have a fitted effect of over 45% in size; note: potency is the fitted concentration of half-maximal effect). On the technique in general: In qHTS, concentration-response curves come from the screen itself.
The target of assay [4] is Estrogen receptor (Homo sapiens) (UniProt P03372). Briefly: qHTS assay to identify small molecule agonists of the estrogen receptor alpha (ER-alpha) signaling pathway (AID 743075; calls by dose curve; note: potency is the fitted concentration of half-maximal effect).
Chain of Estrogen receptor (Homo sapiens) (P03372 whole entry, looked up): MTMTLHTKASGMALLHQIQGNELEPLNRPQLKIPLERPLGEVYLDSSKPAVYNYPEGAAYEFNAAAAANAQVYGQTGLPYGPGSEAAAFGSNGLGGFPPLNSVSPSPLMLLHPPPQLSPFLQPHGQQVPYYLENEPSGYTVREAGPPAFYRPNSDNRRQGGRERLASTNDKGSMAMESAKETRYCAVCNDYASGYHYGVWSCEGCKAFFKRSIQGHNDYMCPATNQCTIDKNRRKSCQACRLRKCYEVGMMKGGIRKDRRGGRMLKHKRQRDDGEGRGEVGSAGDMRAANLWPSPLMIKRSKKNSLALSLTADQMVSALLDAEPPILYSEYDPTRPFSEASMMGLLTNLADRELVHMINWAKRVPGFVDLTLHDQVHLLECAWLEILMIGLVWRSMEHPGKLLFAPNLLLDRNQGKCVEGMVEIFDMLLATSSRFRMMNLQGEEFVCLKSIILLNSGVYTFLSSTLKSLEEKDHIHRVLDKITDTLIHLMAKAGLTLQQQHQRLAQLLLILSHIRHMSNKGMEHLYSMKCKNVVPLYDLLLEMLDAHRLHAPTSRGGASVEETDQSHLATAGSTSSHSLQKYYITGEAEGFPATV
The target is the same in assay [5]. Briefly: qHTS assay to identify small molecule agonists of the estrogen receptor alpha (ER-alpha) signaling pathway using the BG1 cell line (AID 743079). Note: nearly all actives have a fitted effect of over 20% in size. Note: potency is the fitted concentration of half-maximal effect.
A short description of assay [6]: qHTS assay to identify small molecule antagonists of the estrogen receptor alpha (ER-alpha) signaling pathway using the BG1 cell line (AID 743080; calls by dose curve;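 note: BG1 cells stimulated with 17beta-estradiol alongside compound; series mostly up to about 70 µM; nearly all actives have a fitted effect of over 25% in size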). The essentials: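 Seeding, 24 h rest, compound transfer from DMSO, 17beta-estradiol addition, 21.5 h incubation, CellTiter-Fluor (30 min, 37 C), then ONE-Glo (30 min, room temperature): this sequence was run on BG1-Luc-4E2 reporter cells.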

Assay [7] in a line: qHTS assay to identify small molecule antagonists of the estrogen receptor alpha (ER-alpha) signaling pathway using the BG1 cell line - cell viability counter screen (AID 743081).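 Note: compound given together with 17beta-estradiol as the ER stimulus; series mostly up to about 70 µM; nearly all actives have a fitted effect of over 45% in size.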
In assay [8] the target is Aromatase (Homo sapiens) (UniProt P11511). Briefly: qHTS assay to identify aromatase inhibitors (AID 743083). Note: nearly all actives have a fitted effect of over 55% in size. Note: potency is the fitted concentration of half-maximal effect.
Chain of Aromatase (Homo sapiens) (P11511 whole entry, looked up): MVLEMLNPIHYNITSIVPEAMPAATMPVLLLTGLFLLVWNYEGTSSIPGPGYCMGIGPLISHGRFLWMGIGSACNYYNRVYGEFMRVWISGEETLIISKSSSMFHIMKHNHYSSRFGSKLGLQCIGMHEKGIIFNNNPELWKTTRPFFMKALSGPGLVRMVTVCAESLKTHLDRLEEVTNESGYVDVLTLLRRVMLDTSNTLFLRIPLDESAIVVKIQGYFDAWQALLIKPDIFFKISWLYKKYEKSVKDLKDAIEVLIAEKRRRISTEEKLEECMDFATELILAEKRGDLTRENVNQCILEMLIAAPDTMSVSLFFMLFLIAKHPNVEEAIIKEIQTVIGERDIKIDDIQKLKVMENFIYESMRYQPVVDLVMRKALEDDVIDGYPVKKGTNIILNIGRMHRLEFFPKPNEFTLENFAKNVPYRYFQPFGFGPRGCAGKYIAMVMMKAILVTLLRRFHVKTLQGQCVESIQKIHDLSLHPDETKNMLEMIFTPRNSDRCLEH
The target of assay [9] is Estrogen receptor (Homo sapiens) (UniProt P03372). Briefly: qHTS assay to identify small molecule antagonists of the estrogen receptor alpha (ER-alpha) signaling pathway (AID 743069; active = well fitted curve in the direction sought with a large enough effect in the signal ratio in the repeat runs, not every such curve was filed as active; inconclusive = weak or mixed curves, or effect the other way; inactive = no such curve, though single readings can be large or run the other way; the % refers to the signal ratio). The essentials: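 Screening used a UAS-driven beta-lactamase reporter integrated into HEK293 cells expressing ER-alpha, stimulated with 17beta-estradiol alongside test compounds over 18 hr at 37C; signal came from LiveBLAzer B/G FRET fluorescence.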

The nature of assay [10]: qHTS assay to identify small molecule antagonists of the thyroid receptor (TR) signaling pathway - cell viability counter screen (AID 743064). Note: nearly all actives have a fitted effect of over 50% in size. Note: potency is the fitted concentration of half-maximal effect. The gist of the method:
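In-well cytotoxicity read by CellTiter-Fluor (30 min, 37 C) following 23.5 h exposure of GH3 cells bearing a TRE-luciferase sensor. Compounds were added alongside 1 nM (final) T3 to drive TR transactivation.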

On to `O=C(O)c1cccc(C(=O)O)c1`, for which the Potency result in assay [1], in [2], in assay [3], in [4], in assay [5] and in assay [6] was “inactive” in each case. Besides, the Potency entry in assay [7] and in [8] was “inactive” throughout.

For `CC[C@@H](N)CO`, the Potency result in assay [1], in [2], in [3], in assay [4], in assay [5] and in [6] was “inactive” throughout. Besides, the Potency entry in [7] and in assay [8] was “inactive” throughout.

In the case of `NNCCc1ccccc1`, the Potency in assay [1] is 30.7 µM (active). For the same compound, the Potency result in assay [2], in [3], in [7] and in assay [8] was “inactive” each time.

For `C=C(C)C1CC=C(C)C(OC(C)=O)C1` (stereo not given), the Potency result in assay [1], in assay [2], in assay [3], in [4], in assay [5] and in [6] was “inactive” each time. The Potency entry in [7] and in assay [8] was “inactive” in each case.

In the case of `CC(=O)CC(=O)Nc1ccc2[nH]c(=O)[nH]c2c1`, the Potency result in assay [1], in [2], in assay [3], in assay [4], in assay [5] and in assay [6] was “inactive” in each case. Further, the Potency entry in assay [7] and in [8] was “inactive” throughout.

Take `NCCO`: the Potency entry in assay [1], in [2], in [3], in [4], in assay [5] and in assay [6] was “inactive” throughout. In assay [7], the Potency result is “inactive”. Further, the Potency entry in assay [8] was “inactive and 61.1 µM (active)”.

`CN1C(=O)c2ccc([N+](=O)[O-])cc2C1=O`: the Potency result in [1], in assay [2], in assay [9], in [4], in assay [5] and in assay [6] was “inactive” in each case. Besides, the Potency result in assay [7] and in assay [8] was “inactive” each time.

Turning to `O=C(OCc1ccccc1)c1ccc(O)cc1`, the Potency entry in assay [1], in assay [2], in assay [9], in [3], in [7] and in [8] was “inactive” throughout. The Potency was 54.9 µM [inconclusive] (active) in assay [4]; 10.6 µM (active) and 12.2 µM (active) in assay [5].

As to `Cc1cccc(O)c1C`, the Potency entry in assay [1], in assay [2], in assay [3], in assay [4], in assay [5] and in [6] was “inactive” in each case. The Potency result in [7] and in assay [8] was “inactive” throughout.

For the compound `NC(=Nc1ccccc1)Nc1ccccc1`, the Potency result in [1], in assay [2], in assay [3] and in [4] was “inactive” in each case. Moreover, the Potency in assay [8] is 21.1 µM (active).

In the case of `CC(C)(C)c1ccccc1`, the Potency entry in [10], in assay [3] and in assay [7] was “inactive” throughout.

Regarding `CCCCOCCOC(=O)c1ccccc1C(=O)OCCOCCCC`, the Potency in assay [1] is 30 µM (active). Besides, the Potency entry in assay [2], in assay [9], in assay [3], in assay [4], in [5] and in [6] was “inactive” in each case. Also, the Potency result in [7] and in assay [8] was “inactive” in each case.

Take `CCN(CC)C(=S)SSC(=S)N(CC)CC`: the Potency was 34.2 µM (active) in assay [10]; “inactive and 39.8 µM (active)” in assay [3]; 168 nM (active) and 68.6 nM (active) and 55.8 nM (active) in assay [8]. In addition, the Potency result in [4] and in [7] was “inactive” throughout.

For the compound `CCCN[C@H]1CCc2nc(N)sc2C1`, the Potency entry in assay [10], in assay [2], in assay [3], in assay [7] and in [8] was “inactive” throughout.

Consider `CC(=O)O[C@]1(C(C)=O)CC[C@H]2[C@@H]3C[C@H](C)C4=CC(=O)CC[C@]4(C)[C@H]3CC[C@@]21C`, for which the Potency entry in assay [10], in [3], in [4], in assay [5], in assay [7] and in assay [8] was “inactive” each time.

Turning to `CC1COC(=O)O1` (stereo not given), the Potency entry in assay [1], in assay [2], in [9], in assay [3], in [4] and in assay [5] was “inactive” in each case. Further, the Potency entry in assay [6], in assay [7] and in assay [8] was “inactive” in each case.

As for `O=C(O[C@@H]1Cc2c(O)cc(O)cc2O[C@@H]1c1cc(O)c(O)c(O)c1)c1cc(O)c(O)c(O)c1`, the Potency in [1] was 27.4 µM (active) and 26.3 µM (active). Moreover, the Potency result in assay [2], in assay [9], in [3], in [4], in [5] and in assay [6] was “inactive” in each case. For the same compound, the Potency result in assay [7] and in [8] was “inactive” each time.
